High-throughput results from PubChem.
BAZ2B inh: qHTS Assay for Inhibitors of BAZ2B | Bromodomain adjacent to zinc finger domain protein 2B (Homo sapiens), Q9UIF8 | AlphaScreen BAZ2B-H3K14Ac peptide displacement | Potency, µM (series often up to 114 µM), inactives show top-dose activity change, negative = inhibition, usual class: inhibitors | actives 4.4% (n = 360,000) | AID 504333, 2011; also: % is scaled to controls: 0 for no effect and ±100 for the full control effect; nearly all actives have a fitted effect of over 60% in size
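AlphaScreen displacement of biotin-H3(5-23)K14Ac peptide (50 nM final) from BAZ2B (50 nM final) in PBS pH 7.4, 0.01% Tween-20; complex preformed 30 min RT, then compounds (top 110 uM) 30 min RT, beads 20 min dark.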
G9a block: qHTS Assay for Inhibitors of Histone Lysine Methyltransferase G9a. Histone-lysine N-methyltransferase EHMT2 (Homo sapiens), Q96KQ7. G9a H3K9 monomethylation, AlphaScreen, 2 h. Potency, µM (doses to about 102 µM), inactives show at the highest dose activity, negative = inhibition, actives largely listed as inhibitors. actives 8.8% (n = 350,000). AID 504332, 2011; also: % is scaled to controls: 0 for no effect and ±100 for the full control effect; nearly all actives have a fitted effect of over 75% in size
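Step 1: enzyme (final 20 nM) with compound, 15 min RT. Step 2: substrate peptide 500 nM and SAM 20 uM, 2 h RT. Step 3: anti-H3K9me1 antibody and AlphaScreen beads, 10 min, then plate read.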
HP1b chromo inh: HTS for Inhibitors of HP1-beta Chromodomain Interactions with Methylated Histone Tails. Chromobox protein homolog 1 (Homo sapiens), P83916. AlphaScreen HP1-beta / biotin-H3K9me3 peptide binding. Potency, µM (titrated, usually from 114 µM), without a hit: at the highest dose activity change, negative = inhibition, usual class: inhibitors. actives 0.56% (n = 390,000); also: nearly all actives have a fitted effect of over 70% in size
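AlphaScreen: HP1-beta (50 nM) preformed 30 min with biotin-H3(1-18)K9me3 peptide (50 nM) in PBS pH 7.4, 0.01% Tween-20. Compound added for 30 min at RT, then streptavidin donor/nickel chelate acceptor beads (10 ug/mL) for 30 min.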
JMJD2A Tudor inh: qHTS Assay for Inhibitors of JMJD2A-Tudor Domain; AlphaScreen JMJD2A-Tudor / H3K4me3 peptide binding; Potency, µM (top dose mostly 114 µM), inactives show at the highest dose activity change, negative = inhibition, hits mostly inhibitors; actives 4.4% (n = 390,000); AID 504339, 2011; also: % is scaled to controls: 0 for no effect and ±100 for the full control effect; nearly all actives have a fitted effect of over 50% in size
Sfp PPTase inh: qHTS Assay for Inhibitors of Bacillus subtilis Sfp phosphopantetheinyl transferase (PPTase). 4'-phosphopantetheinyl transferase ffp (Bacillus subtilis), Q9F4F7. Biochemical Sfp PPTase activity, qHTS. Potency, µM, without a hit: largest response in the series, negative = inhibition, actives largely listed as inhibitors. actives 3.5% (n = 310,000). AID 1490, 2009;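 also: the enzyme is Sfp with the accession as filed and its product quenches rhodamine fluorescence; 0% = enzyme reaction without inhibitor and -100% = no enzyme wells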
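Fluorescence-quenching assay with 15 nM Sfp, 5 uM rhodamine-CoA and 12.5 uM BHQ-2-labelled ybbR peptide in pH 7.6 Hepes/MgCl2 buffer. Enzyme was pre-incubated with compound for 15 min at room temperature. Rate was taken from the 30-min fluorescence change (525/598 nm).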
L3MBTL1 inh: qHTS Assay for the Inhibitors of L3MBTL1; Potency, µM (titrated, usually from 57.1 µM), without a hit: top-dose activity, negative = inhibition, hits mostly inhibitors; actives 0.66% (n = 230,000); AID 485360, 2010; AlphaScreen L3MBTL1–H3K9me1 peptide binding; Lethal(3)malignant brain tumor-like protein 1 (Homo sapiens), Q9Y468; also: % is scaled to controls: 0 for no effect and ±100 for the full control effect; nearly all actives have a fitted effect of over 60% in size
Target sequence (Q9Y468 whole entry, looked up): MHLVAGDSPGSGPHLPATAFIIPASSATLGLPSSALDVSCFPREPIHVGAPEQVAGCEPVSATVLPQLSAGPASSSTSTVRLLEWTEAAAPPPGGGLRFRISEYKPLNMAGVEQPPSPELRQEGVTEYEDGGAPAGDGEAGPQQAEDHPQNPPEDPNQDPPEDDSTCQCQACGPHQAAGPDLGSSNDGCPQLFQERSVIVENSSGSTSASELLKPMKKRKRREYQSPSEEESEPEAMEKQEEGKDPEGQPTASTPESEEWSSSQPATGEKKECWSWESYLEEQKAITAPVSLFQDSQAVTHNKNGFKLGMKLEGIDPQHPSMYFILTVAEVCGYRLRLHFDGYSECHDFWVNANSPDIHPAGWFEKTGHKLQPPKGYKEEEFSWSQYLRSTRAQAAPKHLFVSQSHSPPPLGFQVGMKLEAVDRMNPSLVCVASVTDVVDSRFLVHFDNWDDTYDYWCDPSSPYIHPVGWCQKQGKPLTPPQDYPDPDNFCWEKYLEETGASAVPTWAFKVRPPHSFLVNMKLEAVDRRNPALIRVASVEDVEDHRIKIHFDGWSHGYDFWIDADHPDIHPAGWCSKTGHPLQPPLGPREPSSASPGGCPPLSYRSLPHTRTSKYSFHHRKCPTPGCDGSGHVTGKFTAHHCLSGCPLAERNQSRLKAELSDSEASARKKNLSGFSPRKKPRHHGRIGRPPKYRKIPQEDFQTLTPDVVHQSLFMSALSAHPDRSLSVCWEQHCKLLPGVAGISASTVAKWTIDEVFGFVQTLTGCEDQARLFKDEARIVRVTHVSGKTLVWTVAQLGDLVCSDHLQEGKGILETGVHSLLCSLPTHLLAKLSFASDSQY
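Read-out is AlphaScreen signal from streptavidin donor and nickel chelate acceptor beads (10 ug/mL final each) bridging L3MBTL1 (50 nM) and biotinylated K9-monomethylated H3(1-15) peptide (75 nM), after 30 min compound exposure at room temperature.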
Starred values were filed as active, the others as inactive; u = inconclusive; x = no result given; [ ] = another dose, or the depositor's remark. Hits are enriched below; roughly 12% of the tested compounds scored in any of these assays. Calls follow the shape of the dose curve; as a rule, active = well fitted curve in the direction sought with a large enough effect; inconclusive = small, poorly fitted or top-dose-only effect, or another doubt; inactive = no such curve, though single readings can be large; an effect the other way counts as inactive or inconclusive. Potency is read from the fitted curve at half-maximal effect.

SMILES	BAZ2B inh	G9a block	HP1b chromo inh	JMJD2A Tudor inh	Sfp PPTase inh	L3MBTL1 inh
CC(=O)c1sc(Nc2cccc(C)c2)nc1C	50.1µM*	38.7%	45.3%	0.0%	11.7%	-2.8%
COc1cc(C2c3cc4c(cc3OC(C)(N3CCCC3)C2C)OCO4)cc(OC)c1OC (stereo not given)	x	x	-30.7%	u	x	x
Cc1cccc(Cn2c(Cc3ccccc3)nc3ccccc32)c1	63.9%	26.7%[59 µM]	61.9%	48.3%	56.2µM*	5.8%
Cc1ccccc1NC(=O)CSc1nnc(-c2ccoc2C)n1CCc1ccccc1	u	79.4µM*	19.2%	-18.6%	-14.9%	-8.9%
Clc1cncc(Cl)c1N/N=C/c1ccncc1	3.5%	-2.9%[59 µM]	12.8%	-8.9%	14.4%	3.1%
O=C(Nc1cccc(C(F)(F)F)c1)Nn1cnnc1	-1.3%	-25.0%	28.5%	-3.4%	2.6%	x
Cn1c(SCC(=O)N2CC(=O)Nc3ccccc32)nc2ccccc2c1=O	8.7%	22.2%[12.7 µM]	37.9%	6.4%	x	4.0%
CCN1CCN(c2ncnc3c2c(-c2ccccc2)cn3-c2ccc(F)cc2)CC1	u	u	27.5%	39.8µM*	39.8µM*	x
CCN1CCN(c2cc(N3CCN(C(=O)c4ccco4)CC3)c3c4c(onc24)-c2ccccc2C3=O)CC1	11.2µM*	17.8µM*	u	28.2µM*	50.1µM*	x
CCN(C(=O)COC(=O)c1cc(C)n(-c2ccc(F)cc2)c1C)C1CCS(=O)(=O)C1 (stereo not given)	u	50.1µM*	1.0%	-34.7%	4.5%	-24.2%
CCOC(=O)c1cnc(-n2nc(C)cc2C)nc1Nc1cccc(C(=O)O)c1	3.5%	10µM*	31.3%	89.1µM*	7.3%	10.7%
Cc1nnc(SCc2ccccc2Cl)c2cc3occc3n12	28.2µM*	12.6µM*	-13.9%	u	x	x
Cc1cc(C)cc(OCC(=O)N/N=C/c2ccccn2)c1	79.4µM*	u	39.3%	u	u	x
CN(CCCOc1ccccc1Br)Cc1ccccc1	-0.5%	23.4%	-11.0%	-13.0%	14.4%	-2.4%
COc1ccc(S(=O)(=O)CCC(=O)Nc2c(C)cccc2C)cc1	1.7%	39.8µM*	36.2%	-9.0%	-18.6%	x
COc1cc(C(=O)N/N=C/c2ccccn2)cc(OC)c1OC	25.1µM*	-2.4%	3.5%	-23.1%	56.2µM*	38.9%
Cc1nn(CC(=O)Nc2cc(F)ccc2F)c(=O)c2cccn12	-15.0%	-35.9%[59 µM]	39.4%	-4.0%	x	x
C#CCN1C(=O)C(O)(CC(=O)c2ccc(OC)c(OC)c2)c2cc(Br)ccc21 (stereo not given)	-8.1%	-37.5%[59 µM]	18.1%	-13.1%	x	x
COc1ccc(C(c2oc(CO)cc(=O)c2O)c2oc(CO)cc(=O)c2O)cc1OC	50.1µM*	20µM*	43.0%	u	-32.7%	x
CCn1c(N)c(C(=O)NCc2ccco2)sc1=S	u	10µM*	u	u	22.4µM*	-28.4%
CCCn1nc(NC(=O)c2ccco2)c2cc3ccc(C)cc3nc21	4.4%	16.8%[2.33 µM]	45.0%	7.7%	-10.3%	x
CNc1ncnc2c1ncn2[C@@H]1O[C@H](COP(=O)(O)O)[C@@H](O)[C@H]1O	x	32.3%[59 µM]	x	x	-2.3%	x
C/C(=N/NS(=O)(=O)c1cccc([N+](=O)[O-])c1)c1ccncc1	u	35.5µM*	39.1%	-17.9%	-17.5%	x
C/C(CC(=O)Nc1ccc(Cl)c(C(F)(F)F)c1)=N\NC(N)=S	-22.9%	u	12.8%	-7.0%	4.4%	-5.8%
COc1ccc(COC(=O)N/N=C2/C[C@@H](O)[C@@H](O)[C@@H]3[C@H]4C(=O)N(c5ccc(F)cc5F)C(=O)[C@@H]4CC[C@H]23)cc1	x	x	x	x	13.4%	x
SMILES	BAZ2B inh	G9a block	HP1b chromo inh	JMJD2A Tudor inh	Sfp PPTase inh	L3MBTL1 inh
Cc1ccc(C(=O)O)cc1NC(=S)NC(=O)Cc1ccccc1	3.0%	-7.0%	32.9%	4.1%	5.0%	7.2%
O=C(NN=Cc1c(O)ccc2ccccc12)C1CC1	x	x	21.7%	-12.5%	x	x
COCCN(C(C)=O)c1nnc(-c2ccccn2)s1	56.2µM*	-14.3%[59 µM]	28.6%	-30.4%	-18.0%	-6.7%
CCCC(NC(=O)Cc1c(C)c2cc3c(C)c(C)oc3c(C)c2oc1=O)C(=O)N[C@@H](Cc1ccccc1)C(=O)O (stereo not given in full)	50.1µM*	-132.7%[12.7 µM]	u	56.2µM*	-16.8%	x
CCN1CCN(c2ccc(NC(=O)c3ccc(Cl)c(N4CCCC4=O)c3)cc2)CC1	-28.1%	u	6.9%	-1.4%	2.9%	x
CCNc1nc(NCC)n2c(SCC(=O)Nc3ccc(C)cc3Br)nnc2n1	x	x	13.0%	-11.7%	x	-3.3%
COc1ccc(C(=O)/C=C/c2cn(CC(O)CN3CCc4ccccc43)c3ccccc23)cc1OC (stereo not given)	10µM*	u	-32.1%	20µM*	x	x
O=C(/C=C1\NC2(CCCC2)Cc2ccccc21)C(=O)N/N=C/c1ccc(O)c(O)c1	39.8µM*	11.2µM*	u	10µM*	3.5%	14.1µM*
CCc1ccc(OCC(=O)N(Cc2ccc(C)o2)C2CCS(=O)(=O)C2)cc1 (stereo not given)	-29.4%	-22.3%[59 µM]	12.3%	56.2µM*	x	x
COC(=O)C1=CO[C@@H](O[C@@H]2OC(CO)[C@@H](O)[C@@H](O)[C@@H]2O)C2C1CC[C@]2(C)O (stereo not given in full)	x	x	23.2%	-15.6%	x	x
Cc1ccccc1Cc1c(C)nc2nc(SCC(=O)NCc3ccco3)nn2c1C	-37.3%	x	1.4%	-20.2%	-25.2%	-4.4%
CCc1ccc(C2C(C#N)=C(N)OC3=C2C(=O)CCC3)s1 (stereo not given)	-21.2%	-22.1%	21.6%	-0.7%	-9.3%	1.2%
Cc1[nH]c2ccccc2c1/C=N/NC(=O)CNC(=O)Cc1ccccc1	u	70.8µM*	31.9%	-25.2%	9.5%	x
N#CC1=C2SCC(O)(c3ccccc3)N2C(=O)CC1c1ccccc1 (stereo not given)	u	39.8µM*	11.6%	-33.2%	56.2µM*	-8.5%
CCN(CC(=O)Nc1ccc(NC(C)=O)cc1)C(=O)/C=C/c1cn(Cc2ccccc2)nc1-c1cccnc1	1.9%	14.1µM*	24.9%	-16.7%	x	-2.4%
CC(C)CSc1oc(-c2ccco2)nc1S(=O)(=O)c1ccccc1	-19.6%	35.5µM*	63.4%	3.5%	-6.3%	-5.0%
